Assay outcomes from PubChem BioAssay.
HP1b binding inh – inhibitors of HP1-beta chromodomain binding to methylated histone tails | P83916 | AlphaScreen HP1-beta / biotin-H3K9me3 peptide binding | Potency, µM (titrated, usually from 114 µM), actives largely listed as inhibitors | 0.56% of 390,000 active; further: nearly all actives have a fitted effect of over 70% in size
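HP1-beta protein (50 nM final) preincubated 30 min at room temperature with biotinylated H3(1-18)K9me3 peptide (50 nM) in PBS pH 7.4, 0.01% Tween-20, then compound added for 30 min. AlphaScreen streptavidin donor/nickel chelate acceptor beads (10 ug/mL final), 30 min dark, luminescence read.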
L3MBTL1 block – blocks human L3MBTL1; AlphaScreen L3MBTL1–H3K9me1 peptide binding; Potency, µM (titrated, usually from 57.1 µM), usual class: inhibitors; 0.66% of 230,000 active; AID 485360; further: nearly all actives have a fitted effect of over 60% in size
Target sequence (Q9Y468 whole entry, looked up): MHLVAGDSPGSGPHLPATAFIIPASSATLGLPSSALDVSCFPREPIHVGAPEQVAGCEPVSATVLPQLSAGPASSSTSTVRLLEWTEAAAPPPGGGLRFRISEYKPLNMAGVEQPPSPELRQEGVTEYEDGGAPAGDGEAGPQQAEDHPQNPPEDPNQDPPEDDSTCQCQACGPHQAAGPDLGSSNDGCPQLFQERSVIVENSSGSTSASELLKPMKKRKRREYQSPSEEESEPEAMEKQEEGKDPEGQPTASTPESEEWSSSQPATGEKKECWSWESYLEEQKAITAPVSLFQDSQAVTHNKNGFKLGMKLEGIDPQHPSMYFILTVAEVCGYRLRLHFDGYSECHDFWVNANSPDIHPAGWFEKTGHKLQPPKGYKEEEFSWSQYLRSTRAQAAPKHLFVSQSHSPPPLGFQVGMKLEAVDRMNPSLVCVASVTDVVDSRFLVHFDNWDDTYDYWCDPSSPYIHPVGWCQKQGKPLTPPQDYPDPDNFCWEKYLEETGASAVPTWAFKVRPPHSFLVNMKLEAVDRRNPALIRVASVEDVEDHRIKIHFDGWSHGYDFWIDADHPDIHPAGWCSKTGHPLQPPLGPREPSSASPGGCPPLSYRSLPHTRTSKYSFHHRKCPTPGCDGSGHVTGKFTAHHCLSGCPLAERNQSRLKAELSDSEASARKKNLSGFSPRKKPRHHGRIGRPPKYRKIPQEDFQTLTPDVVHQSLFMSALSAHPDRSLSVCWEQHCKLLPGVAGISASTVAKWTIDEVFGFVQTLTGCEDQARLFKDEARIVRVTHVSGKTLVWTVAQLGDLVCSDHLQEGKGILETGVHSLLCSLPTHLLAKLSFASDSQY
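Read-out is AlphaScreen signal from streptavidin donor and nickel chelate acceptor beads (10 ug/mL final each) bridging L3MBTL1 (50 nM) and biotinylated K9-monomethylated H3(1-15) peptide (75 nM), after 30 min compound exposure at room temperature.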
JMJD2A Tudor – inhibitors of human JMJD2A Tudor domain; AlphaScreen JMJD2A-Tudor / H3K4me3 peptide binding; Potency, µM (top dose mostly 114 µM), most hits filed as inhibitors; 4.4% of 390,000 active; further: nearly all actives have a fitted effect of over 50% in size
G9a inh – G9a (human) methyltransferase inhibition | AID 504332 | Q96KQ7 | 8.8% of 350,000 active | G9a H3K9 monomethylation, AlphaScreen, 2 h | Potency, µM (top dose mostly 102 µM), most hits filed as inhibitors; further: nearly all actives have a fitted effect of over 75% in size
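Chemiluminescent proximity detection of H3K9 monomethylation, read after 10 min bead incubation in the dark. Reaction: 20 nM G9a, 500 nM biotin-H3K9 peptide, 20 uM SAM cofactor, 2 h, room temperature, following 15 min enzyme-compound preincubation.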
BAZ2B block – inhibitors of human BAZ2B bromodomain. AlphaScreen BAZ2B-H3K14Ac peptide displacement. Potency, µM (series often up to 114 µM), most hits filed as inhibitors. 4.4% of 360,000 active. AID 504333; further: nearly all actives have a fitted effect of over 60% in size
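AlphaScreen luminescence quantifies BAZ2B engagement of H3K14Ac peptide; the protein and biotinylated peptide are both at 50 nM final, buffer PBS pH 7.4 with 0.01% Tween-20, all steps at room temperature.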
Of the large screens only hits and unclear results are named; the others gave an inactive call. Most compounds without a hit are left out; they make up all but 11% or so of the library. The call rests on the fitted dose curve; in most records, active means well fitted inhibition curve with a large enough effect; inconclusive means small, poorly fitted or top-dose-only effect; inactive means no such curve, though single readings can be large or run the other way.

C=CCNC(=S)NNC(=O)COc1ccc(Br)cc1	JMJD2A Tudor inconclusive, G9a inh 31.6µM
Cn1c(=O)c2sccc2n2c(CCC(=O)Nc3ccc(F)cc3)nnc12	none (no result: L3MBTL1 block)
O=C(O)c1ccccc1-c1nc2ccccc2[nH]1	JMJD2A Tudor inconclusive, G9a inh 45µM
OCC[C@H]1C[C@H](O)[C@@H](O)[C@]2(Cc3ccccc3O2)O1	none
Cc1[nH]c2ccccc2c1C(=O)COC(=O)c1ccc([N+](=O)[O-])s1	JMJD2A Tudor inconclusive, G9a inh 31.6µM, BAZ2B block inconclusive
CN(C)S(=O)(=O)c1cccc(NC(=O)c2c[nH]c3ccccc23)c1	G9a inh inconclusive (no result: L3MBTL1 block)
Cc1c(-c2n[nH]c(=S)n2-c2ccc(Br)cc2)nnn1-c1ccc(Cl)cc1	JMJD2A Tudor inconclusive, G9a inh inconclusive
N#C/C(=C\c1ccc(Br)cc1)c1nc(-c2cc3cc(Br)ccc3oc2=O)cs1	none (no result: L3MBTL1 block)
COc1ccc2nc3cc(Cl)ccc3c(Nc3cc(CN4CCCC4)c(O)c(CN4CCCC4)c3)c2n1	G9a inh inconclusive, BAZ2B block 39.8µM (no result: HP1b binding inh, L3MBTL1 block, JMJD2A Tudor)
CC1=C(O)C(=O)C(C2=C(O)C(=O)C(C)=C(O)C2=O)=C(O)C1=O	HP1b binding inh inconclusive, JMJD2A Tudor 0.708µM (no result: L3MBTL1 block, G9a inh, BAZ2B block)
COc1ccc(C(=O)N2CCCC(C(=O)O)C2)c2ccccc12 (configuration not stated)	G9a inh 45µM (no result: L3MBTL1 block)
COc1ccccc1Nc1ccc(NS(=O)(=O)c2ccc(C(C)=O)cc2)cc1	HP1b binding inh inconclusive, JMJD2A Tudor 39.8µM, G9a inh 35.5µM, BAZ2B block inconclusive (no result: L3MBTL1 block)
O=[N+]([O-])c1nn(-c2ccc(Cl)cc2)n(O)c1=NCc1ccccc1	JMJD2A Tudor inconclusive, G9a inh inconclusive, BAZ2B block inconclusive (no result: L3MBTL1 block)
Cc1ccc(N2CCN(c3ncnc4onc(-c5ccc(F)cc5)c34)CC2)c(C)c1	none (no result: L3MBTL1 block)
Cc1c(C)n(Cc2ccc(F)cc2)c2ccc(C(=O)NCCCN3CCOCC3)cc12	HP1b binding inh inconclusive, JMJD2A Tudor 44.7µM, BAZ2B block 28.2µM (no result: L3MBTL1 block, G9a inh)
O=C(COC(=O)C12CC3CC(CC(Br)(C3)C1)C2)Nc1c(F)cccc1F	none (no result: G9a inh, BAZ2B block)
CCOC(=O)/C=C/C(=O)Nc1ccc(S(=O)(=O)Nc2cc(C)on2)cc1	G9a inh 50µM (no result: L3MBTL1 block)
CCn1ccnc1CN(C)Cc1cn(-c2ccccc2)nc1-c1ccc(OC)cc1F	JMJD2A Tudor 40µM, G9a inh inconclusive
O=C1/C(=C/c2cccs2)SC(=S)N1c1cccc(O)c1	JMJD2A Tudor 16µM, G9a inh inconclusive, BAZ2B block inconclusive
COc1cccc(CCNS(=O)(=O)CCNC(=O)c2cccc(OC)c2)c1	none
Cc1ccc([N+](=O)[O-])c2cccnc12	none (no result: G9a inh)
COc1ccccc1CNC(=O)Cn1c(=O)oc2cc(S(=O)(=O)N3CCC(C)CC3)ccc21	none (no result: L3MBTL1 block)
Cn1ccnc1SCC(=O)Nc1cc(Cl)ccc1Cl	G9a inh inconclusive, BAZ2B block inconclusive (no result: L3MBTL1 block)
CC/C(=C/c1sc2ccccc2[n+]1CC)SC	JMJD2A Tudor 25.1µM, BAZ2B block inconclusive
CC1CCCCN1C(=O)Cn1c(SCC(=O)N(C)c2ccccc2)nc2ccccc21 (configuration not stated)	none (no result: L3MBTL1 block)
Cc1cc(N2CCOCC2)nc2ccc(NC(=S)NCCC(C)C)cc12	none (no result: L3MBTL1 block)
CCN1CCN(c2ccc(S(=O)(=O)N3CCCCC3)cc2NC(=O)/C=C/c2cccc(OC)c2OC)CC1	JMJD2A Tudor inconclusive, BAZ2B block inconclusive (no result: L3MBTL1 block, G9a inh)
S=c1[nH]nc(CSCc2ccccc2Cl)n1-c1ccccc1	none (no result: G9a inh)
COc1cccc(C(=O)NCC(c2ccc(N(C)C)cc2)N2CCCC2)c1OC (configuration not stated)	G9a inh inconclusive (no result: L3MBTL1 block)
CCOC(=O)c1cnc(Cc2ccccc2)[nH]c1=O	none
CCC12CC3CC(C1)CC(C(=O)Nc1nn[nH]n1)(C3)C2	JMJD2A Tudor 25.1µM, G9a inh 20µM, BAZ2B block inconclusive
COCCn1cc(C(=O)NCc2cccs2)c2c3ccccc3n(C)c2c1=O	G9a inh 50.1µM
CN(c1ccccc1)S(=O)(=O)c1cccc(C(=O)Nc2nn[nH]n2)c1	JMJD2A Tudor inconclusive, BAZ2B block inconclusive (no result: G9a inh)
Cc1ccc(/C=N/Nc2nncc(-c3ccccc3)n2)o1	none
COc1ccc(NC(=O)Cn2c(=O)n(-c3ccc(OC)cc3)c(=O)c3sc4ccccc4c32)cc1	none (no result: L3MBTL1 block)
O=C(O)/C=C/c1ccc([N+](=O)[O-])o1	HP1b binding inh 50µM, L3MBTL1 block inconclusive, JMJD2A Tudor 35µM, G9a inh 22µM, BAZ2B block 56µM
COc1ccc(C2C3=C(CCCC3=O)NC3=C2C(=O)c2ccccc23)cc1 (configuration not stated)	HP1b binding inh inconclusive, JMJD2A Tudor 50.1µM, BAZ2B block 35.5µM (no result: G9a inh)
COc1ccc(C2CC(=O)N3CN(C4CCCCC4)CSC3=C2C#N)c(OC)c1 (configuration not stated)	HP1b binding inh inconclusive, JMJD2A Tudor 3.5µM, G9a inh 2.5µM (no result: L3MBTL1 block, BAZ2B block)
